Drawing on ChEMBL document CHEMBL4513216, “Probing the Open Global Health Chemical Diversity Library for Multistage-Active Starting Points for Next-Generation Antimalarials” (ACS Infect Dis, 2020), this text covers INHIBITION for 70 compounds.

The campaign covered roughly 69,000 compounds. About 8,600 (12%) showed an effect of 50% or more. The sample holds strong results, similar compounds and a random draw of the others, so the mix is not that of the screen.

This assay concerns Plasmodium berghei. Description: Screen against P. berghei liver stage (PbLuc), transformed with Luciferase, at 10uM. Format: functional, HepG2. Particulars: tested at 10 uM.
On to `COc1ccc(F)c(F)c1C(=O)N1C[C@@H](CN(C)CCO)[C@@H](CO)C1`, for which the INHIBITION is given as -1.38%.
With `Cc1nccn1CCC1CCN(C(=O)C2CC3(CCNCC3)CN2)CC1` (stereo not given), the INHIBITION is 33.9%.
`Cc1nc(C)c(C(=O)NCCNC(=O)Cc2ccc(F)cc2)s1`: the INHIBITION came to -29.9%.
The same measure for `CS(=O)(=O)CCOCCNc1ccc(Br)cn1`: -3.08%; for `O=C(NC1CCC(N2C(=O)CCC2=O)CC1)c1c[nH]c2ccccc12` (stereo not given): 76.7%.
The same measure for `Cc1noc(C)c1CN1CCC2(CC1)NC(=O)CC2c1ccccc1` (stereo not given): 65.7%; for `Cn1ccc(C(=O)NCc2ccccc2CN2CCCC2)cc1=O`: 13.6%.
The result for `COCC(=O)NCc1cc(=O)n2c(n1)CN(C)CCC2` reads 59.3%.
Take `O=C(c1ccnc(-n2cnnc2)c1)N1CCCC2(CCOC2)C1` (stereo not given): the INHIBITION was 39.4%.
The result for `COc1cc(F)c(S(=O)(=O)Nc2cnc(O)cc2C)cc1OC` reads -3.83%; that for `Cc1cc(CN2CCC(CNS(=O)(=O)c3ccccc3Cl)CC2)c(C)o1`, 30.7%; that for `CCS(=O)(=O)c1ccccc1N1CCC(NC(=O)NC2CCCC2)CC1`, -28.9%.
With `CNc1ncc(CN(C)c2ncnc3onc(C)c23)cn1`, the INHIBITION was 62.9%.
Regarding `COC(=O)Cn1c(=O)[nH]c2cn(-c3ccccc3)c(=O)n21`, the INHIBITION was -4.56%.
For the compound `Cc1nn(C)c(C)c1C1CCCN1CC(=O)Nc1ccc(Cl)cn1` (stereo not given), the INHIBITION is reported as -48.4%.
The same measure for `CCC(NC(=O)c1cnc(-c2cccnc2)nc1)c1ccnn1C` (stereo not given): -31.4%; for `CCOc1ncccc1NC(=O)c1ccc(C(C)=O)s1`: 7.24%; for `Cc1cc(CN(C)C2CCN(c3cccc(-c4cscn4)c3)CC2)on1`: 44.8%.
For `O=C(Cc1ccsc1)N1C[C@@H]2C[C@@H](c3nnc(C4CC4)o3)O[C@@H]2C1`, the INHIBITION is on record as 61.8%.
For the compound `CCOCC1CCN(C(=O)C(c2cccc(F)c2)N(C)C)CC1` (stereo not given), the INHIBITION was 17.5%.
As for `COc1ccc(NC(=O)CCNc2ncccn2)cn1`, the INHIBITION is listed as 61%.
On to `Cc1ccc(N2CC[C@H]3CO[C@H](CN(C)Cc4ccco4)[C@H]3C2)nn1`, for which the INHIBITION is 53.4%.
Consider `O=C([C@@H]1CCO[C@@H]2CCN(CCc3ccccc3)C[C@@H]21)N1CCCC1`, for which the INHIBITION came out at -101%.
The result for `O=C(c1n[nH]cc1Cl)N1CCSCC1` reads -10.6%.
The same measure for `O=c1[nH]nc2nc(N3CCCC3)ccn12`: 19.8%.
`Cc1nonc1CNC(=O)C(C)Oc1cccc(F)c1` (stereo not given): the INHIBITION is -35.5%.
The same measure for `CC(C)(C)c1n[nH]cc1CNC1CCC(OCC(F)(F)F)CC1` (stereo not given): -18.5%; for `CC(C)Cc1cc(C(=O)N2CCC[C@H]2C(=O)N2CCOCC2)on1`: 68%.
The same measure for `Cc1ccc(S(=O)(=O)c2ncccc2CN2CCN(CCO)CC2)cc1`: 68.4%; for `CCc1nc2n(n1)CC(NCc1nc(C)ccc1O)CC2` (stereo not given): -15%; for `CCC(CC)NC(=O)c1ccc2nnc(C3CCN(S(C)(=O)=O)C3)n2c1` (stereo not given): -1.26%.
The result for `CNC(=O)c1cc2c(nc1NCC(C)C)CCN(c1ccncn1)CC2` reads -38.7%; that for `CCN(c1ccc(C(=O)N2CCCCC2)cc1)S(=O)(=O)CC`, 40.3%.
In the case of `Cn1cc(N2CC3(CCN(CC4CCOCC4)CC3)OCC2=O)cn1`, the INHIBITION is on record as -24.5%.
The same measure for `COc1cc(CNC(=O)COC2CCCCC2)ccc1O`: 26.5%; for `Cc1nonc1CC(=O)N1CCC2(CCCN(C3CCOCC3)C2=O)C1` (stereo not given): -41.8%.
As for `Cc1cc(NC(=O)NCC(C)N2CCOCC2)n(C)n1` (stereo not given), the INHIBITION is -17%.
On to `O=C(c1ccncc1)N1CCc2c(COCC3CC3)cncc2C1`, for which the INHIBITION is on record as -1.55%.
With `CS(=O)(=O)N1CC(c2ncn3ccccc23)C1`, the INHIBITION stood at 70.4%.
The result for `CC(C)N1CCC(c2cc(C(F)(F)F)n3ccnc3n2)CC1` reads 15.9%.
The result for `FC(F)(F)c1cc(-c2cccs2)nc(N2CCN3CCCC3C2)n1` (stereo not given) reads 25.3%; that for `Cc1cccc(N2CC3(CCN(S(=O)(=O)c4cccs4)C3)CC2=O)c1` (stereo not given), -4.82%; that for `Cc1cc(S(=O)(=O)NC(=O)CCc2cncc(F)c2)c(C)s1`, 24.3%.
For `Cc1cc(SCC(=O)O)nc2nn(CC(F)F)c(C)c12`, the INHIBITION is recorded as 96%.
The result for `CC(=O)N1CCCC1c1nc(N(C)C)ncc1-c1ccccc1` (stereo not given) reads 1.62%; that for `COc1ccc2c(c1)C(=O)NC1(CC2)CCN(Cc2ccccn2)C1` (stereo not given), 17.9%; that for `c1ccc2oc(C3CCN(Cc4ncon4)CC3)nc2c1`, 15.2%.
The result for `Cc1cc(C)n(CC2CCCCN2C(=O)c2ccc3c(c2)OCO3)n1` (stereo not given) reads 5.97%; that for `O=C(c1cnccn1)N1CCN(Cc2cscn2)CC1`, 25.85%.
The same measure for `CC(=O)N[C@@H]1CN(Cc2oc3ccccc3c2C)C[C@H]1c1ccc(C)o1`: 37.7%.
Regarding `CCn1ccnc1CN1CCOC(Cn2cccn2)C1` (stereo not given), the INHIBITION is given as 37.9%.
The result for `Cc1noc(C)c1CN(C)Cn1c(=O)n(C)c2ccccc21` reads 28.2%; that for `COCCc1noc(CN2CCCC2c2c(C)nn(C)c2Cl)n1` (stereo not given), 5.9%; that for `CCn1c(NCC2CCCO2)nc2c(C)nn(C)c2c1=O` (stereo not given), 25.8%.
With `c1cnn(CC2CN(c3ncnc4sccc34)CCO2)c1` (stereo not given), the INHIBITION amounted to 45%.
The same measure for `Cc1ccc(CN2Cc3c(C(=O)N4CCN(C)CC4)nn(C)c3C2)s1`: 3.25%.
The result for `O=C(N[C@H]1CN(c2nc(CO)cs2)C[C@@H]1C1CC1)C1CCCCC1` reads 50.4%; that for `CCCS(=O)(=O)N1C[C@@H]2CN(Cc3ccco3)CCO[C@@H]2C1`, -32.6%.
The result for `CNc1nc(N2CCN(CC=C(C)C)C(CCO)C2)nc2c1CCC2` (stereo not given) reads 68.6%; that for `CCn1cc(CN(C)S(=O)(=O)c2ccccc2)cn1`, 35.8%; that for `Clc1cccc(C(CNCc2cccnc2)N2CCOCC2)c1` (stereo not given), 23.2%.
With `CC(OCc1ccccc1)C(=O)NCc1ccc(N(C)C)cc1` (stereo not given), the INHIBITION is on record as 33.3%.
The result for `COCCC(=O)N1CCCCC1c1ccc(F)cc1` (stereo not given) reads 48%; that for `COCC(=O)NCC[C@H]1CC(C)(C)Oc2ccccc21`, 57.5%; that for `Cc1nc(CN(C)c2cc(N3CCCC3CO)ncn2)cs1` (stereo not given), 22.1%.
The result for `CN(Cc1nc(N)nc(N(C)C)n1)Cc1cccc2ccccc12` reads -57.5%; that for `CC(=O)N1[C@H](CN(C)C)C[C@@H]2CN(C(=O)c3occc3C)CC[C@@H]21`, 12.4%.
The result for `CN(C)c1ccccc1CN1CCC(N2CCCC2=O)CC1` reads 25.2%.
In the case of `COc1cc(C(=O)N(Cc2ccco2)C2CC2)cc2c1OCCO2`, the INHIBITION is -2.37%.
Turning to `CC(C)N(C)Cc1cnc2n1CCN(C(=O)Cc1ccsc1)C2`, the INHIBITION is reported as -13%.
